The values that follow come from PubChem BioAssay AID1259343 (VanderVen Lab, College of Veterinary Medicine, Cornell …, 2017).

The campaign covered roughly 6,200 compounds. About 2,900 (47%) were called active. Rule as the data show it: active = inhibition above about 50%; inactive = the rest. The set was probably picked from earlier hits. The list shows a part of the results.

A short description of the assay: Mycobacterium tuberculosis growth inhibition, primary screen (AID 1259343). The settings on record: inhibition: at 10 µM, active compounds read high; outcome: 10 uM.
The inhibition is the drop in the measured response relative to a control, in per cent. With `COc1ccc(N2C(=O)C3N=NN(Cc4ccccc4)C3C2=O)cc1Cl` (stereo not given), the inhibition is 20.8% (inactive).
For the compound `O=C(NCc1ccc(OC(F)F)cc1)c1ccc(Cl)cc1`, the inhibition was 85.9% (active).
The value for `COc1cc(CNCCO)cc(Cl)c1OCc1ccc(Cl)cc1Cl` was 83% (active); that for `COc1ccc(S(=O)(=O)Oc2cccc(CNCc3ccc(F)cc3)c2)cc1` was 30.6% (inactive).
As to `CN(Cc1ccco1)C(=O)c1sc2cc(F)ccc2c1Cl`, the inhibition was 20.1% (inactive).
As for `O=C(Cc1cc(-c2ccc(F)cc2F)on1)NCCc1ccccc1`, the inhibition was 93.5% (active).
Regarding `Cc1cc(NC(=O)CNCc2csc(-c3cnccn3)n2)ccc1Cl`, the inhibition is 77.5% (active).
On to `CCCc1cnc(-c2cnc3ccccc3c2)nc1`, for which the inhibition was 15.5% (inactive).
`CC1=C(C)C(=O)C(CCCCC#CCCCC#CCO)=C(C)C1=O`: the inhibition is 84.5% (active).
`CCOc1ccc(-c2nnc(SCC#N)o2)cc1`: the inhibition was -18% (inactive).
`Cc1ccc(OCC(O)Cn2c(C)nc3sc4c(c3c2=O)CCC4)cc1` (stereo not given): the inhibition is 64.5% (active).
Take `CCN(CC)S(=O)(=O)c1ccc(N=Nc2c(C)nn(-c3ccccc3)c2N)cc1`: the inhibition is 25.3% (inactive).
Consider `Cc1cc(C)c2ccc(O)cc2n1`, for which the inhibition is 83.4% (active).
For `O=C(Cn1ncc(Cl)c(Cl)c1=O)c1ccc2c(c1)CCC2`, the inhibition was 82.8% (active).
Next, `CCOc1ccc(OCCCOc2ccc(I)cc2)cc1`: 92.8% (active); `COc1ccc(N2CCN(Cc3cc(C)c(C)cc3O)CC2)cc1`: 83.8% (active).
The value for `COc1ccc(CN(C)C(=O)Nc2ccc(C)cc2)c(OC)c1` was -33.2% (inactive).
Next, `CCCCN1CCC(COC(=O)c2cc(Cl)c(N)c3c2OCCO3)CC1`: 98.9% (active).
Regarding `c1ccc2oc(N3CCN(Cc4ccc(C5CCCO5)s4)CC3)nc2c1` (stereo not given), the inhibition is 90.8% (active).
Turning to `S=C(Nc1ccc(Cl)cc1)Nc1ccc2cn[nH]c2c1`, the inhibition is 37.2% (inactive).
Take `COc1ccc2cc(C(=O)C3CCCN(C(=O)CCC(=O)c4ccc(F)cc4)C3)ccc2c1` (stereo not given): the inhibition was 87.2% (active).
Turning to `COc1ccc(N=C(c2cc([N+](=O)[O-])cc([N+](=O)[O-])c2)n2ccnc2)cc1`, the inhibition was 92.1% (active).
In the case of `N#Cc1cnc(NCc2ccc(N3CCOCC3)c(F)c2)c(Cl)c1`, the inhibition is 5.19% (inactive).
Take `COc1cc(NC(=O)c2ccc(C)o2)cc(OC)c1`: the inhibition is 81.4% (active).
For the compound `Cc1ccc(C)c(C=c2sc(=CC(=O)C(C)(C)C)[nH]c2=O)c1`, the inhibition result is “inactive”.
As to `COC(=O)c1ccc(C=Cc2ccc3cccc(O)c3n2)cc1`, the inhibition was 63.1% (active).
With `Cc1sc2nc(-c3cccs3)nc(N3CCNC(C(N)=O)C3)c2c1C` (stereo not given), the inhibition was 26% (inactive).
For the compound `Brc1ccc2c(c1)CN(Cc1ccc3c(c1)OCO3)CO2`, the inhibition was 1.53% (inactive).
With `COC(=O)c1ccc(-c2noc(CN3CCC(C(O)Cc4ccccc4)CC3)n2)cc1` (stereo not given), the inhibition was 14.8% (inactive).
Regarding `c1ccc(CCc2nc(-c3ccncc3)no2)cc1`, the inhibition result was “inactive”.
As to `COc1ccccc1-c1noc2nc(OCc3ccccc3)ccc12`, the inhibition was 95.3% (active).
For the compound `Cc1cc(C)c(C)c(C(=O)/C=C/C(=O)O)c1C`, the inhibition is 85.5% (active).
As to `CCC(Sc1ncnc2c1nnn2-c1ccc(OC)cc1)C(=O)OC` (stereo not given), the inhibition was -33.3% (inactive).
For the compound `Cc1ccc(C=NNC(=O)NC2CCCCC2)o1`, the inhibition is -14.7% (inactive).
Next, `CC(C)c1noc(-c2ccc(NC(=O)N3CCCC3)cc2)n1`: 73.4% (active); `O=C(CSc1nnc(C23CC4CC(CC(C4)C2)C3)o1)N1CCCC1`: 45.1% (inactive).
Consider `Cc1ccc(C)c2c(C)c(C(=O)NCC3(C)CCCO3)oc12` (stereo not given), for which the inhibition is 38.4% (inactive).
With `O=S(=O)(Nc1ccc2c(c1)OC1(CCCC1)O2)c1cccs1`, the inhibition was 27% (inactive).
The value for `CCc1cc2c(=O)n(NC(=O)c3cccc(C)n3)cnc2s1` was 99.6% (active); that for `Cc1nc(NC(=O)c2c(C)nn(CC(C)C)c2Cl)sc1C` was 12.5% (inactive); that for `O=C(NCc1ccc2c(c1)OCO2)c1cccs1` was 52.8% (active).
`CCOC(=O)CNC(=O)CSc1ncnc2c1nnn2Cc1ccc(F)cc1`: the inhibition was -15.9% (inactive).
For the compound `COc1cc(C(=O)NC2CCOc3ccccc32)cc2c1OCCO2` (stereo not given), the inhibition is 41.9% (inactive).
Take `O=C(Nc1ccc(Cl)cc1)c1c(Cl)nsc1Cl`: the inhibition is 68.1% (active).
Take `Cc1ncc(CN(C)C(=O)c2ccc(Cl)c(Cl)c2O)s1`: the inhibition was 45.2% (inactive).
For the compound `COCCNc1ncnc2c1c(-c1ccccc1)cn2-c1ccc(C)cc1`, the inhibition was 100% (active).
For `O=C(Nc1ccc(F)cc1F)C1CCN(C(=O)c2cccnc2)CC1`, the inhibition was 85.7% (active).
As for `CCOC(=O)C(=O)N1CCC(c2nc(-c3ccc(F)c(F)c3)no2)CC1`, the inhibition is 75.8% (active).
Consider `O=S(=O)(N1CCN(c2ccccc2)CC1)C(F)(F)C(F)(F)C(F)(F)C(F)(F)F`, for which the inhibition was 21.4% (inactive).
As for `FC(F)(F)c1cc(Cl)c2nnc(SCCN3CCSCC3)n2c1`, the inhibition is -6.99% (inactive).
Regarding `O=C(COc1cccc2cccnc12)NCC1CCCCC1`, the inhibition was 89.7% (active).
Regarding `CCCC[P+](CCCC)(CCCC)Cc1ccc(NC(=O)[C@@H](Cc2ccc3ccccc3c2)NC(=NC2CCCCC2)NC2CCCCC2)cc1`, the inhibition is 95.8% (active).
With `CCOc1ccc(Nc2nc(-c3c(C)nc4ccccn34)cs2)cc1`, the inhibition is 61.2% (active).
Consider `O=C(c1cccs1)c1coc2ccc(Cl)cc2c1=O`, for which the inhibition is 43.6% (inactive).
Consider `O=C1OCC(CO)(CO)N=C1NNc1ccc(I)cc1`, for which the inhibition is 36.3% (inactive).
Next, `CC(C)c1ccc(C(=O)Nc2sccc2C(=O)N2CCCC2)cc1`: 16.5% (inactive); `CC(=NNc1nc2ccccc2[nH]1)c1ccc(C)o1`: 84.2% (active).
Next, `COc1ccc(CC(=O)N2CCC(c3nc(-c4ccc(Cl)cc4F)no3)CC2)cc1`: 89% (active); `CC1CCC(C(C)C)C(OC(=O)COC(=O)c2ccc([N+](=O)[O-])o2)C1` (stereo not given): 10.8% (inactive); `O=C(Cc1cc(-c2cc3ccccc3o2)on1)NCc1ccc(F)cc1`: 22.7% (inactive).
On to `N#CSc1ccc(N)c(Cl)c1`, for which the inhibition is 94.6% (active).
The value for `C(=C\c1ccccc1)/CSc1n[nH]c(-c2cccnc2)n1` was 96.6% (active); that for `CN(CCC1CCCCC1)C(=O)Nc1ccsc1` was 48.9% (inactive); that for `COc1cccc(C(C)N(C)Cc2nc(-c3cccc(Cl)c3)oc2C)c1` (stereo not given) was -0.61% (inactive).
`COc1ccc(C2C=C(c3ccc(Cl)cc3)Nc3nnnn32)cc1` (stereo not given): the inhibition was 7.81% (inactive).
The value for `COc1cccc(-c2ccccc2NC(=O)C2CCN(Cc3cccc4cccnc34)CC2)c1` was “inactive”.
The value for `CC(NCCC(c1ccccc1)c1ccccc1)c1ccccc1` (stereo not given) was 58.2% (active); that for `CC(C)C(C)CNC(=O)N1CCN(c2ccc(Cl)cn2)CC1` (stereo not given) was 63.1% (active).
On to `Cc1cc([N+](=O)[O-])cc(C(C)(C)C)c1O`, for which the inhibition was 101% (active).
`CCCCCCSc1s[nH]c(=O)c1C#N`: the inhibition entry is “inactive”.
For `CN(Cc1cccnc1)c1ccc2c(-c3ccccc3F)noc2n1`, the inhibition was 90.6% (active).
On to `CCN=c1scc(-c2ccc(OC(F)F)cc2)n1N=Cc1ccc2c(c1)OCO2`, for which the inhibition is -4.29% (inactive).
Next, `CCOC(=O)c1cnn(Cc2ccc(C)cc2)c1N`: 71.9% (active); `Cn1nccc1CNC(=O)c1ccc(COc2cc(Cl)ccc2Cl)o1`: 35% (inactive).
In the case of `C=CCN=c1scc(-c2ccc(Cl)cc2)n1N=Cc1cccnc1`, the inhibition was 9.02% (inactive).
Next, `N#Cc1ccc(OS(=O)(=O)c2cccs2)cc1`: 51.7% (active).
In the case of `Cc1cccc(Nc2nnc(-c3ccncc3)o2)c1`, the inhibition is -7.46% (inactive).
The value for `Clc1ccc(C2CN(Cc3cc(-c4ccccn4)no3)CCO2)cc1Cl` (stereo not given) was 21% (inactive); that for `CCOC(=O)c1nn(-c2cccc(C)c2)c(=O)c2c(N)scc12` was 89.5% (active); that for `O=C1NC(=S)SC1=Cc1ccc(F)cc1` was 32.6% (inactive).
Take `O=[N+]([O-])c1ccc(C2CN=C(Nc3ccccc3)O2)cc1` (stereo not given): the inhibition is 74% (active).
The value for `COc1ncc(C(=O)N2CCCC(COc3cccc(F)c3)C2)cn1` (stereo not given) was 36.7% (inactive); that for `Cc1ccc(CSc2nc(CC(=O)NCCC(C)C)cs2)cc1` was 5.27% (inactive).
For the compound `Cc1ccc(=O)n(CC(=O)Nc2ccc(Sc3ccccc3Cl)cc2)n1`, the inhibition is 5.63% (inactive).
Turning to `O=C1NC(=O)C(=Cc2cccs2)S1`, the inhibition was 42.2% (inactive).
For `O=C(Nc1cccc2ncccc12)C1CC2CCCC(C1)C2=O` (stereo not given), the inhibition was -15.1% (inactive).
Take `COc1ccc(-n2nnc3c(SCC(=O)Nc4ccccc4)ncnc32)cc1`: the inhibition is 68.2% (active).
For the compound `Nc1ccc(-c2ccc(-c3nc(CCCc4ccccc4)no3)cn2)cn1`, the inhibition was 59.3% (active).
On to `CNC(=O)C1CCN(C(=O)COc2ccc(Oc3ccc(C)cc3)cc2)CC1`, for which the inhibition was -12.7% (inactive).
As to `Cc1cc(CSc2nnc(-c3ccc(C(C)(C)C)cc3)o2)no1`, the inhibition was 85.8% (active).
The value for `O=c1cc2c(nn1Cc1ccc(Br)cc1F)CCCC2` was -5.6% (inactive); that for `COc1cc(NC(=O)c2ccc(CN3CC=CC3)cc2)cc(OC)c1` was 36.1% (inactive).
Turning to `Cc1ccc(S(=O)(=O)Nc2ccc(Br)cc2Br)c(C)c1`, the inhibition is 50.7% (active).
As to `Brc1ccc(-n2nc(-c3ccccc3)n[n+]2-c2nnn[n-]2)cc1`, the inhibition is 49.9% (inactive).
For `COc1cccc(-c2cc3c(Nc4ccc5c(c4)OCO5)nccc3n2C)c1`, the inhibition was 85.6% (active).
Turning to `O=C1CC(NC(=O)C(F)(F)F)=NN1c1ccccc1`, the inhibition is 70.9% (active).
On to `O=C(Nc1ccc(-n2cccn2)cc1)C1CCN(Cc2ccccn2)CC1`, for which the inhibition is 90.4% (active).
Regarding `O=C(c1ccccc1)C1CCCN(Cc2nc(COc3ccccc3)no2)C1` (stereo not given), the inhibition result was “inactive”.
In the case of `c1cc2c(cc1[C@H]1OC[C@H]3[C@@H]1CO[C@H]3c1ccc3c(c1)OCO3)OCO2`, the inhibition is 49% (inactive).
For `Cc1cc(Br)c2c(c1)C1(OCCO1)C(=O)N2`, the inhibition is -4.59% (inactive).
`CN(CCC#N)c1ccc(C=NNC(N)=S)cc1`: the inhibition was 29.2% (inactive).
Next, `O=C(c1cc(Br)c[nH]1)N1CCC(Nc2ccc(F)cc2)CC1`: 1.55% (inactive); `CN(C)c1cc(-c2noc(Cc3ccccc3Cl)n2)ccn1`: 67% (active); `O=C1NC(=O)/C(=C/c2csc(-c3ccccc3)n2)S1`: 59.2% (active).
As to `Cc1ncc(CN2CCCC(C(=O)Nc3cccc(-c4ccc(F)cc4)c3)C2)s1` (stereo not given), the inhibition is 61.6% (active).
